HP1b chromo inh: HP1-beta chromodomain-methylated histone interaction inhibition | P83916 | AlphaScreen HP1-beta / biotin-H3K9me3 peptide binding | Potency, µM (top dose mostly 114 µM), inactives show top-dose activity change, negative = inhibition, most hits filed as inhibitors | 390,000 compounds, 0.56% hits | AID 540317; note: potency is the fitted concentration of half-maximal effect; nearly all actives have a fitted effect of over 70% in size
Target sequence (P83916 whole entry, looked up): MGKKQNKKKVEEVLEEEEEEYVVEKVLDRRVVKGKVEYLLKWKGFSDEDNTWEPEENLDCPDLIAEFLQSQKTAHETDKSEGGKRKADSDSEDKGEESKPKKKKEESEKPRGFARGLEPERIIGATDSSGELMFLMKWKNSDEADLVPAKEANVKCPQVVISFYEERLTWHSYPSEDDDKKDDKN
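HP1-beta protein (50 nM final) preincubated 30 min at room temperature with biotinylated H3(1-18)K9me3 peptide (50 nM) in PBS pH 7.4, 0.01% Tween-20, then compound added for 30 min. AlphaScreen streptavidin donor/nickel chelate acceptor beads (10 ug/mL final), 30 min dark, luminescence read.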
G9a block: G9a (human) methyltransferase inhibition; Q96KQ7; Potency, µM (highest dose often 102 µM), for the others: top-dose activity, negative = inhibition, usual class: inhibitors; 350,000 compounds, 8.8% hits; G9a H3K9 monomethylation, AlphaScreen, 2 h; note: potency is the fitted concentration of half-maximal effect; % is set by controls: 0 for no effect and ±100 for the full control effect; nearly all actives have a fitted effect of over 75% in size
Target sequence (Q96KQ7 913-1193 limits assumed): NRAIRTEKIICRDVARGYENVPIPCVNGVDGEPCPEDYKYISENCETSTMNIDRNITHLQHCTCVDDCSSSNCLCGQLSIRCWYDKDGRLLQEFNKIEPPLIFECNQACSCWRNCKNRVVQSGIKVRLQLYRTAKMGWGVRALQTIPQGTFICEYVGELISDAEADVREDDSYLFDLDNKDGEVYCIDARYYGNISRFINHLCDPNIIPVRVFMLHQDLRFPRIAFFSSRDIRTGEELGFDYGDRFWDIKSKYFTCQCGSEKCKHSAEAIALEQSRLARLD
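Compounds were preincubated with 20 nM G9a for 15 min, after which biotinylated H3K9 peptide (500 nM) and SAM (20 uM) started a 2 h room-temperature reaction. Monomethylated product was quantified by antibody-based AlphaScreen chemiluminescence.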
BAZ2B inh: inhibitors of human BAZ2B bromodomain; AID 504333; 360,000 compounds, 4.4% hits; Q9UIF8; Potency, µM (top dose mostly 114 µM), without a hit: at the highest dose activity change, negative = inhibition, hits mostly inhibitors; AlphaScreen BAZ2B-H3K14Ac peptide displacement; note: potency is the fitted concentration of half-maximal effect; % is set by controls: 0 for no effect and ±100 for the full control effect; nearly all actives have a fitted effect of over 60% in size
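Inhibition is scored as reduced AlphaScreen emission. The BAZ2B/b-H3(5-23)K14Ac complex (50 nM each) in PBS pH 7.4, 0.01% Tween-20 meets compound (up to 110 uM) for 30 min at RT before bead addition.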
CtBP-E1A inh: inhibitors of CtBP/E1A interaction; 340,000 compounds, 0.49% hits; AlphaScreen GST-E1A/His-CtBP binding, 1536-well; stronger effect = lower value; activity change, % (concentration not given with the values); in the data active = activity change below about -65%; inconclusive = mostly about -30% to -63%; note: % is set by controls: 0 for no effect and ±100 for the full control effect
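Steps: dispense buffer (Tris pH 8.0, NaCl 300 mM, TCEP 1 mM, BSA, Tween 20); add 5X protein mix (GST-E1A, His-CtBP, 125 nM each); pin 23 nL compound; 2 h at 37 °C, dark; add 5X beads (50 ug/mL); 1 h; read.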
Six1-Eya2 blk: blocks human Six1 binding to Eya2. Q15475+O00167. AlphaScreen GST-Six1/His-Eya2 binding, biochemical; stronger effect = lower value. 360,000 compounds, 0.56% hits. activity change, % (test concentration not listed); in the data active = activity change below about -65%; inconclusive = mostly about -30% to -63%; note: % is set by controls: 0 for no effect and ±100 for the full control effect
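AlphaScreen with GST-Six1 and His-Eya2 (5X mix: 250 nM and 500 nM), glutathione donor and nickel acceptor beads; buffer 50 mM Tris pH 8.0, 300 mM NaCl, 1 mM TCEP; 1 h at 37 C in the dark.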
JMJD2A Tudor inh: inhibitors of human JMJD2A Tudor domain; O75164; AlphaScreen JMJD2A-Tudor / H3K4me3 peptide binding; Potency, µM (doses to about 114 µM), for inactives: at the highest dose activity change, negative = inhibition, most hits filed as inhibitors; 390,000 compounds, 4.4% hits; note: potency is the fitted concentration of half-maximal effect; % is set by controls: 0 for no effect and ±100 for the full control effect; nearly all actives have a fitted effect of over 50% in size
Numbers without * were called inactive; ? = inconclusive; / = not tested or not shown; [ ] = dose if it differs, or a comment. Most compounds without a hit are left out; they make up all but 10% or so of the library. Unless noted, calls come from the whole dose curve; as a rule, active = well fitted inhibition curve with a large enough effect; inconclusive = small, poorly fitted or top-dose-only effect; inactive = no such curve, though single readings can be large or run the other way.

SMILES | HP1b chromo inh | G9a block | BAZ2B inh | CtBP-E1A inh | Six1-Eya2 blk | JMJD2A Tudor inh
CC(=O)Nc1ccc(NC(=O)c2cc(CN3CCCC3)on2)cc1 | 28% | 8%[59 µM] | -10% | / | / | -13%
CC1CN=C(N(C(=O)Nc2ccccc2)c2ccc(S(=O)(=O)N3CCOCC3)cc2)S1 (configuration not stated) | 24% | 7.1µM* | 12% | 0 | -1 | 11%
COc1ncnc2c1NC1=C(S2)C(=NCCC(=O)O)CC(C)(C)C1 | 48% | 18µM* | ? | -3 | -18 | -32%
Cc1ccc(Cl)cc1N1CCN(C(=O)Cc2c(C(=O)O)c(C)cn2C)CC1 | 14% | 7%[59 µM] | ? | / | / | -27%
Cc1ccc(NC(=O)CSc2nc3ccc(NC(=O)CCc4ccccc4)cc3s2)cc1 | 51% | -4%[59 µM] | 1% | / | / | 6%
CCOc1ccc(-n2c(O)cc(=O)[nH]c2=O)cc1 | 17% | 71µM* | 11% | -11 | -8 | 0%
O=C(N/N=C/c1cc([N+](=O)[O-])ccc1O)c1ccc2c(c1)OCCO2 | 35% | 5%[59 µM] | 0% | 0 | -81* | ?
CC(C)c1ccc(OCC(O)CN2CCCC2)cc1 (configuration not stated) | 41% | -3%[59 µM] | -10% | 8 | -2 | -9%
Cc1ccc(CN2CCN(C3CCN(C(=O)Nc4ccc(C)cc4Cl)CC3)C(=O)C2=O)cc1 | 21% | 2%[59 µM] | -6% | / | / | -11%
COc1cccc(C(=O)NCC(c2ccc3c(c2)OCO3)N2CCN(c3ccc(F)cc3)CC2)c1 (configuration not stated) | -9% | 45µM* | 0% | -5 | ? | ?
COC(=O)c1cc(NS(=O)(=O)c2cc(Br)cc3c2N(C(C)=O)CC3)cc(C(=O)OC)c1 | 37% | -14%[59 µM] | 71µM* | / | / | 4%
COc1ccc(CNC(=O)CN2C(=O)COc3ccccc32)c(OC)c1 | 23% | -2%[59 µM] | 3% | / | / | -9%
O=C(CCCCn1cnc2c(=S)nc[nH]c21)Nc1ccc(C(=O)O)cc1 | 71µM* | / | / | -15 | 16 | 1.4µM*
CC1CCCN(C2=C(NS(=O)(=O)c3ccc(Cl)cc3)C(=O)c3ccccc3C2=O)C1 (configuration not stated) | 6.3µM* | 2.5µM* | 5µM* | ? | -26 | 8.9µM*
Cc1c(CCNC(=O)c2ccc(Br)o2)sc2nc(-c3ccc(F)cc3)nn12 | 24% | -5%[59 µM] | -23% | / | / | 50µM*
COC(=O)c1ccc(NC(=O)CSc2nc3cc4ccccc4cc3[nH]2)cc1 | 44% | -68%[59 µM] | -2% | / | / | -9%
COc1cccc(C2=CC(c3ccccc3)n3nnnc3N2)c1 (configuration not stated) | 28% | 40µM* | 3% | -2 | 1 | -15%
Nc1c(SCCC(=O)O)ccc2c1C(=O)c1ccccc1C2=O | ? | 35µM* | 40µM* | -15 | -67* | ?
O=C(Cn1nc(-c2ccccc2)nc(Cc2ccccc2)c1=O)Nc1ccccc1 | 9% | 7%[59 µM] | -5% | / | / | -15%
COc1cccc(/C=N/NC(=O)c2[nH]c(C)c(C(=O)N/N=C/c3cccc(OC)c3O)c2C)c1O | -11% | 5%[12.7 µM] | -9% | -1 | -92* | ?
CCOC(=O)COc1ccc(CC)cc1C(=O)c1ccn2nc(-c3ccccc3)cc2n1 | 37% | 13%[59 µM] | -14% | / | / | -2%
Cc1cccc(C)c1NC(=O)c1ccc2nc(CCc3ccccc3)oc2c1 | 12%[57 µM] | 1%[59 µM] | -2% | / | / | -13%
Nc1nc(CN2CCc3ccccc3C2)nc(Nc2ccccc2)n1 | 3% | ? | 50µM* | -16 | -11 | 79µM*
O=S(=O)(c1ccc(F)cc1)N1CCC(c2nc3ccccc3[nH]2)CC1 | 41% | 3% | -18% | 0 | -22 | -4%
Cc1cc(C)n2c(Nc3ccc4c(c3)OCCO4)c(-c3ccc(Cl)cc3)nc2n1 | 9% | 1%[59 µM] | -4% | / | / | ?
SMILES | HP1b chromo inh | G9a block | BAZ2B inh | CtBP-E1A inh | Six1-Eya2 blk | JMJD2A Tudor inh
Cc1ccc(NC(=O)CN2C=NS(=O)(=O)c3ccccc32)cc1 | 6% | 3%[59 µM] | -1% | / | / | -17%
COc1ccc(C(NC(=O)CN2C(=O)NC3(CCc4ccccc43)C2=O)c2ccc(OC)cc2)cc1 (configuration not stated) | 0% | 50µM* | 1% | -1 | -1 | -28%
CCOc1ccc(OCCOCCN2CCc3ccccc3C2)cc1 | ? | / | 56µM* | -6 | -5 | 2.8µM*
CCOC(=O)Nc1ccc2c(c1)Sc1ccccc1N2C(=O)CCN1CCOCC1 | 13% | ? | -25% | 0 | -4 | -12%
COc1ccc(-n2c(Cc3cc(=O)[nH]c(=O)[nH]3)nnc2SCC(=O)NC2CCCC2)cc1 | 96% | ? | 11% | 0 | 28 | 0%
O=C1CC(c2ccco2)CC(O)=C1C=NCC1NCCc2ccccc21 (configuration not stated) | 13% | -24%[59 µM] | -6% | -23 | -24 | -21%
Cc1ccc(-c2csc(Nc3ccc(S(N)(=O)=O)cc3)n2)o1 | ? | 4.5µM* | 45µM* | -12 | -1 | 56µM*
O=C(O)C1CCCCC1C(=O)Nc1ccccc1Nc1ccccc1 (configuration not stated) | 10% | ? | -8% | 2 | 3 | -18%
COCCn1c(-c2ccc(Cl)cc2)cnc1SCC(=O)NCc1cccs1 | ? | 45µM* | ? | -9 | -11 | ?
CN(CC(=O)Nc1ccc(C#N)cc1)CC(=O)Nc1ccc(N2CCOCC2)cc1 | -7% | ? | 11% | 8 | 0 | 40µM*
CC1(C)N([O-])C2=C(c3ccccc3C2=O)[N+](=O)C1(C)C | -2% | 79µM* | 13% | -1 | 10 | -8%
COCCCNC(=O)c1cc2c(=O)oc3ccc(C)cc3c2s1 | 36% | 4%[59 µM] | -5% | / | / | -2%
CCc1nnc(NS(=O)(=O)c2ccc(NC(=S)NC(=O)c3ccncc3)cc2)s1 | 9% | 50µM* | ? | -12 | -1 | ?
O=C(Nc1nc(-c2ccccn2)cs1)C1COc2ccccc2O1 (configuration not stated) | 44% | -3%[59 µM] | 20µM* | ? | -91* | 56µM*
Cc1ccc(OCC(=O)Nc2ccc3nn(-c4ccc(Cl)cc4)nc3c2)cc1 | -1% | 2%[59 µM] | -4% | / | / | -19%
COc1ccc(-c2nnc3sc(-c4ccco4)nn23)cc1OC | 32% | ? | -12% | -3 | -4 | -13%
CCn1c(C)nc2cc(C(=O)N/N=C/c3ccccc3)ccc21 | -14% | 9% | -1% | -23 | -14 | -13%
Oc1ccc(CCNc2c3ccccc3nc3ccccc23)cc1O | 14% | -1%[0.501 µM] | ? | ? | ? | 28µM*
